Assay results from PubChem BioAssay (Tox21).
Inconclusive results are not listed. Activity calls are given as the source filed them. Unless noted, calls come from the whole dose curve.

Key:
[1] = qHTS assay to identify small molecule agonists of the vitamin D receptor (VDR) signaling pathway - cell viability counter screen (AID 743224; active = well fitted curve in the direction sought with a large enough effect in the repeat runs; an effect the other way counts as inactive or inconclusive; note: series mostly up to about 63 µM; nearly all actives have a fitted effect of over 50% in size)
Summary of the method: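 Compounds were pin-transferred onto VDR-bla cells plated 4 h earlier; following 16 h incubation at 37C, cell viability was quantified by CellTiter-Glo luminescence after 30 min at room temperature.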

[2] = qHTS assay to identify small molecule agonists of the NFkB signaling pathway (AID 1159509; active = well fitted curve in the direction sought with a large enough effect in the signal ratio in the repeat runs, not every such curve was filed as active; the % refers to the signal ratio; note: series mostly up to about 61 µM)
Summary of the method: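 Readout: FRET fluorescence, 405 nm excitation, 460/530 nm emission; beta-lactamase expression disrupts FRET. Cells: ME-180 stably carrying NF-kB-driven bla reporter. Compound exposure 5 hr, 37 C, 5% CO2.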

[3] = qHTS assay to identify small molecule agonists of the NFkB signaling pathway - cell viability counter screen (AID 1159515); note: series mostly up to about 61 µM; nearly all actives have a fitted effect of over 55% in size
Summary of the method: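 Parallel cytotoxicity counter screen in ME-180 cells carrying an NFkB-response-element beta-lactamase reporter, 2,000 cells/well. Compound exposure lasted 5 hr at 37 C, 5% CO2. Cell viability was quantified by CellTiter-Glo luminescence.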

[4] = qHTS assay to identify small molecule agonists of the endoplasmic reticulum stress response signaling pathway (AID 1159516; active = well fitted activation curve with a large enough effect in the signal ratio in the repeat runs, not every such curve was filed as active; the % refers to the signal ratio)
Summary of the method: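 Using a HeLa line with an ESRE-driven beta-lactamase gene, agonist activity was measured by FRET substrate fluorescence (460 and 530 nm emission) after cells were treated with compounds for 5 hr at 37 C and 5% CO2.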

[5] = qHTS assay to identify small molecule agonists of the endoplasmic reticulum stress response signaling pathway - cell viability counter screen (AID 1159517);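 note: HeLa cells carrying an ER stress response element beta-lactamase reporter; series mostly up to about 61 µM; nearly all actives have a fitted effect of over 50% in size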
Summary of the method: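 After overnight attachment, ESRE-bla HeLa cells were treated with Tox21 library compounds for 5 hr. CellTiter-Glo luminescence, read 30 min post-addition at room temperature, reported viability.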

[6] = qHTS assay to identify small molecule antagonists of the retinoid-related orphan receptor gamma (ROR-gamma) signaling pathway - cell viability counter screen (AID 1159520; active = well fitted curve in the direction sought with a large enough effect in the repeat runs; an effect the other way counts as inactive or inconclusive; note: nearly all actives have a fitted effect of over 50% in size)
Summary of the method: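 Cytotoxicity was read from cellular ATP (CellTiter-Glo luminescence) after 16 hr at 37 C with 1 uM doxycycline induction. The inducer was added 2 hr after compound transfer to Tet-on ROR gamma CHO cells.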

[7] = target: Nuclear receptor ROR-gamma (Homo sapiens) (UniProt P51449); experiment: qHTS assay to identify small molecule antagonists of the retinoid-related orphan receptor gamma (ROR-gamma) signaling pathway (AID 1159521; active = well fitted curve in the direction sought with a large enough effect in the repeat runs; an effect the other way counts as inactive or inconclusive;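 note: CHO cells with doxycycline inducible ROR-gamma driving an RORE luciferase reporter; top concentration of the series differs between compounds; nearly all actives have a fitted effect of over 50% in size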)
Summary of the method: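 RORγ antagonism is scored from reduced reporter luminescence in Tet-on CHO cells. Induction used 1 uM final doxycycline hyclate for 16 h at 37 C, following a 2 h compound exposure.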

[8] = qHTS assay to identify small molecule agonists of the AP-1 signaling pathway - cell viability counter screen (AID 1159525); note: nearly all actives have a fitted effect of over 55% in size
Summary of the method: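 Intracellular ATP by Cell Titer Glo luminescence (30 min, RT) in the same ME-180 AP-1-bla wells after the 5 h compound exposure at 37 °C. Normalised to tetra n-octyl ammonium bromide and DMSO controls.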

[9] = qHTS assay to identify small molecule agonists of the AP-1 signaling pathway (AID 1159526)
[10] = qHTS assay to identify small molecule antagonists of the vitamin D receptor (VDR) signaling pathway - cell viability counter screen (AID 743225; active = well fitted curve in the direction sought with a large enough effect in the repeat runs; an effect the other way counts as inactive or inconclusive; note: nearly all actives have a fitted effect of over 50% in size)
Summary of the method: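 Cells (VDR-UAS-bla HEK 293T) are plated, rested 4 h at 37C, dosed with compound and 3 nM final 1-alpha,25-dihydroxy vitamin D3, and incubated 16 h. Viability is taken from CellTiter-Glo luminescence in the reporter wells.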

Measured: Potency

CCC(=O)/C=C/c1ccc(OC)cc1
not listed: [10]
inactive: all other assays above

NS(=O)(=O)c1cc2c(cc1Cl)NC(CSCc1ccccc1)=NS2(=O)=O
inactive: all assays above

CCCOc1ccccc1-c1nc2n[nH]nc2c(=O)[nH]1
inactive: all assays above

CN(C)C(=O)Nc1ccccc1
inactive: all assays above

C=C[Si](OC)(OC)OC
inactive: all assays above

O=C1CC2(CCCC2)CC(=O)N1
inactive: all assays above

Nc1ccn(C2CO[C@H](CO)O2)c(=O)n1 (stereo partly drawn)
inactive: all assays above

CCO[Si](C)(OCC)OCC
not listed: [10]
inactive: all other assays above

C1COCCO1
inactive: all assays above

C=C(C)C(=O)OCCC(C)OC(=O)C(=C)C (stereo not drawn)
inactive: all assays above

CCCCCCCCCCC1CO1 (stereo not drawn)
inactive: all assays above

c1ccc(CCCc2ccccn2)cc1
inactive: all assays above

NC1CCN(c2cccc(Cl)n2)CC1
inactive: all assays above

Cc1cc(C)cc(OCC2CNC(=O)O2)c1 (stereo not drawn)
inactive: all assays above

N#CCc1ccccc1[N+](=O)[O-]
inactive: all assays above

CN(C)CCn1nnnc1SCC1=C(C(=O)O)N2C(=O)[C@@H](NC(=O)Cc3csc(N)n3)[C@H]2SC1
inactive: all assays above

Cc1c(C)n(CCN(C)C)c2ccc(C(=O)OCCN(C)C)cc12
inactive: all assays above

Nc1cc(C(Cl)=C(Cl)Cl)c(S(N)(=O)=O)cc1S(N)(=O)=O
inactive: all assays above
